Experimental data published in PubChem BioAssay AID602290 (National Center for Advancing Translational Sciences (NCATS), 2012).
A number with no mark means an inactive call. Activity calls are given as the source filed them.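 The calls were made as follows: active = fold change shows a rise in VEGF expression relative to GAPDH, above the control level; inconclusive = expression about equal to the control; inactive = no rise in relative expression.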

Assay: qHTS Assay for Agonists of the Relaxin Receptor RXFP1: VEGF expression
Conditions: THP1 cells, VEGF mRNA qRT-PCR, 2 h; hits give high values
From the text: The relaxin hormone is involved in the variety of biological functions in normal tissues and diseases. The role of relaxin is well-established in female reproduction and parturition, mammary gland and endometrial development, maintenance of myometrial quiescence during pregnancy. Relaxin signaling through its G protein-coupled receptor (GPCR) RXFP1 results in ECM remodeling through regulation of collagen deposition, cell invasiveness, proliferation and overall tissue homeostasis. […] Recombinant human relaxin (rhRlx) is currently being tested in clinical trials as a protective agent in congestive heart failure, in treating severe preeclampsia, and as an anti-fibrotic agent in systemic sclerosis.
Upon relaxin binding RXFP1 activation leads to the activation of adenylate cyclase (AC) via Gs. cAMP will activate PKA, which phosphorylates many signaling proteins. Thus, detection of cAMP increase is an easy and reliable indication of relaxin receptor activation. To screen for agonists of the relaxin receptor, a HEK293T cell line stably transfected with RXFP1 was used. RXFP1 activation was assayed by changes in cAMP levels as detected with a time-resolved fluorescence energy transfer (TR-FRET) cAMP detection kit.
After the primary screen and SAR work, a probe and its analogs were tested in this selectivity assay. THP1 cells (human acute monocytic leukemia cell line) were used to analyze the stimulation of VEGF gene expression after treatment with relaxin or compounds. The VEGF stimulation in these cultured […] cells is a well-established property of relaxin.
NIH Chemical Genomics Center [NCGC]
NIH Molecular Libraries Probe Production Centers Network [MLPCN]
Assay Submitter (PI): Alexander Agoulnik
400,000 THP1 cells (0.4 mL at 1x10^6 cells/mL) in test media (RPMI-1640 without phenol red, 0.5% FBS, 1x Pen/Strep, 0.05 mM of 2-mercaptoethanol) were seeded in each well on a 24-well plate. After 24 hours incubation at 37 degrees C, 5% CO2, relaxin or compounds were added for 2 hours. The cells were harvested and RNA was extracted by the Trizol (Invitrogen, Carlsbad, CA) method according to manufacturers' instructions. cDNA was synthesized by using Verso cDNA kit (Thermo Scientific, Waltham, MA) according to manufacturer's protocol. Quantitative real time RT-PCR for VEGF and GAPDH gene expression was done using a Roche LightCycler 480 (Roche Diagnostics, Indianapolis, IN) with the appropriate set of primers and probes spanning different exons. The relative fold change in VEGF mRNA level was calculated by the comparative Ct (2- Ct) method using GAPDH expression for normalization of RNA.

SMILES	fold change
COc1ccccc1C(=O)Nc1ccccc1C(=O)Nc1cccc(SC(F)(F)F)c1	1.15 (active)
CC(C)Oc1ccccc1C(=O)Nc1ccccc1C(=O)Nc1cccc(S(=O)(=O)C(F)(F)F)c1	2.79 (active)
COc1ccccc1C(=O)Nc1ccccc1C(=O)Nc1cccc(S(=O)(=O)C(F)(F)F)c1	1.41 (active)
O=C(O)c1cc(-c2ccccc2)nn1CC1CC(c2cccnc2)=NO1 (centres undefined)	1.01
O=C(Nc1cccc(S(=O)(=O)C(F)(F)F)c1)c1ccccc1NC(=O)c1ccccc1OCC(F)(F)F	1.24 (active)
CCCCOc1ccccc1C(=O)Nc1ccccc1C(=O)Nc1cccc(S(=O)(=O)C(F)(F)F)c1	1.57 (active)
CCCOc1ccccc1C(=O)Nc1ccccc1C(=O)Nc1cccc(S(=O)(=O)C(F)(F)F)c1	1.53 (active)
CCOc1ccccc1C(=O)Nc1ccccc1C(=O)Nc1cccc(S(=O)(=O)C(F)(F)F)c1	2.33 (active)
CCOc1ccccc1C(=O)Nc1ccccc1C(=O)Nc1cccc(C(F)(F)F)c1	1.93 (active)
